# From the supplement of paper PMC12282887
# ± gives the standard deviation of the averaged measurements.
# Tests used:
# Assay in all cases: promoter activity interaction Z-score (Lux/OD deviation from empty-vector control); higher = stronger promoter induction by the compound
# [1] = tested on: E. coli BW25113 robp lux reporter
# Procedure, shortened: (§1)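 Low-copy luxCDABE promoter reporters were carried by E. coli BW25113, either wild type or lacking one of three genes, grown in 40 µl LB Lennox in 384-well plates at 37°C. Each compound was run at four 1:2 dilutions in biological duplicates, with OD600 and luminescence read every 30 min for 12 h. Integration used 0–8 h for wild type and 1–9 h for deletion strains, and wells under 10% of the median growth value were removed. Luminescence normalised to growth was fitted against a control, and the Z-transformed residual is the score.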
# [2] = tested on: E. coli BW25113 soxSp lux reporter
# Procedure, shortened: as §1
# [3] = tested on: E. coli BW25113 tolCp lux reporter
# Procedure, shortened: as §1
# [4] = 0.47 µg/ml, genetic background: wild type
# [5] = 0.47 µg/ml, genetic background: ΔmarA
# [6] = 0.47 µg/ml, genetic background: Δrob
# [7] = 0.47 µg/ml, genetic background: ΔsoxS
# [8] = 0.93 µg/ml, genetic background: wild type
# [9] = 0.93 µg/ml, genetic background: ΔmarA
# [10] = 0.93 µg/ml, genetic background: Δrob
# [11] = 0.93 µg/ml, genetic background: ΔsoxS
# [12] = 1.9 µg/ml, genetic background: wild type
# [13] = 1.9 µg/ml, genetic background: ΔmarA
# [14] = 1.9 µg/ml, genetic background: Δrob
# [15] = 1.9 µg/ml, genetic background: ΔsoxS
# [16] = 3.7 µg/ml, genetic background: wild type
# [17] = 3.7 µg/ml, genetic background: ΔmarA
# [18] = 3.7 µg/ml, genetic background: Δrob
# [19] = 3.7 µg/ml, genetic background: ΔsoxS
smiles,measurement,setting,value
CC1(C)S[C@@H]2[C@H](NC(=O)Cc3ccccc3)C(=O)N2[C@H]1C(=O)O [Penicillin G],promoter activity interaction Z-score,[1]; [4],0.349 ± 0.073
same,promoter activity interaction Z-score,[1]; [5],-0.4 ± 0.07
same,promoter activity interaction Z-score,[1]; [6],0.363 ± 0.43
same,promoter activity interaction Z-score,[1]; [7],0.277 ± 0.35
same,promoter activity interaction Z-score,[1]; [8],0.428 ± 0.22
same,promoter activity interaction Z-score,[1]; [9],0.187 ± 0.37
same,promoter activity interaction Z-score,[1]; [10],0.468 ± 0.14
same,promoter activity interaction Z-score,[1]; [11],1.15 ± 0.22
same,promoter activity interaction Z-score,[1]; [12],0.165 ± 0.58
same,promoter activity interaction Z-score,[1]; [13],0.313 ± 0.31
same,promoter activity interaction Z-score,[1]; [14],0.501 ± 0.075
same,promoter activity interaction Z-score,[1]; [15],1.21 ± 0.031
same,promoter activity interaction Z-score,[1]; [16],-0.01 ± 0.15
same,promoter activity interaction Z-score,[1]; [17],-0.105 ± 0.66
same,promoter activity interaction Z-score,[1]; [18],0.319 ± 0.12
same,promoter activity interaction Z-score,[1]; [19],0.575 ± 0.42
same,promoter activity interaction Z-score,[2]; [4],-0.0325 ± 0.0094
same,promoter activity interaction Z-score,[2]; [5],-0.123 ± 0.17
same,promoter activity interaction Z-score,[2]; [6],-0.201 ± 0.0035
same,promoter activity interaction Z-score,[2]; [7],0.0709 ± 0.024
same,promoter activity interaction Z-score,[2]; [8],-0.167 ± 0.16
same,promoter activity interaction Z-score,[2]; [9],0.103 ± 0.074
same,promoter activity interaction Z-score,[2]; [10],-0.163 ± 0.14
same,promoter activity interaction Z-score,[2]; [11],0.0504 ± 0.19
same,promoter activity interaction Z-score,[2]; [12],-0.132 ± 0.13
same,promoter activity interaction Z-score,[2]; [13],-0.0824 ± 0.12
same,promoter activity interaction Z-score,[2]; [14],-0.0996 ± 0.047
same,promoter activity interaction Z-score,[2]; [15],0.084 ± 0.14
same,promoter activity interaction Z-score,[2]; [16],-0.201 ± 0.12
same,promoter activity interaction Z-score,[2]; [17],0.0156 ± 0.13
same,promoter activity interaction Z-score,[2]; [18],-0.136 ± 0.17
same,promoter activity interaction Z-score,[2]; [19],-0.126 ± 0.39
same,promoter activity interaction Z-score,[3]; [4],-0.848 ± 1
same,promoter activity interaction Z-score,[3]; [5],-0.0171 ± 0.012
same,promoter activity interaction Z-score,[3]; [6],0.219 ± 0.5
same,promoter activity interaction Z-score,[3]; [7],0.375 ± 0.55
same,promoter activity interaction Z-score,[3]; [8],-0.35 ± 0.54
same,promoter activity interaction Z-score,[3]; [9],-0.485 ± 0.89
same,promoter activity interaction Z-score,[3]; [10],-0.163 ± 0.37
same,promoter activity interaction Z-score,[3]; [11],0.352 ± 0.23
same,promoter activity interaction Z-score,[3]; [12],-0.309 ± 1
same,promoter activity interaction Z-score,[3]; [13],-0.171 ± 0.9
same,promoter activity interaction Z-score,[3]; [14],-0.0507 ± 1.1
same,promoter activity interaction Z-score,[3]; [15],0.284 ± 0.24
same,promoter activity interaction Z-score,[3]; [16],-0.124 ± 0.38
same,promoter activity interaction Z-score,[3]; [17],-0.297 ± 0.25
same,promoter activity interaction Z-score,[3]; [18],-0.675 ± 1.1
same,promoter activity interaction Z-score,[3]; [19],0.109 ± 0.61
